Assay [1] is described as follows: NCI Yeast Anticancer Drug Screen. Data for the rad50 strain (AID 155).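 Also: 0% = growth of vehicle-only cultures of the same strain.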 The conditions noted are these: S. cerevisiae rad50 strain growth inhibition, stronger effect = higher value. In outline:
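Relative growth inhibition (compound vs vehicle) was measured in yeast with a defined repair-gene alteration.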

Assay [2] is described as follows: NCI Yeast Anticancer Drug Screen. Data for the mec2-1 strain (AID 157). Conditions: S. cerevisiae mec2-1 strain, stronger effect = higher value. In outline: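 Readout is yeast growth inhibition, normalised to vehicle-treated controls, in the mec2-1 strain exposed to compound.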
Assay [3] is described as follows: NCI Yeast Anticancer Drug Screen. Data for the cln2 rad14 strain (AID 165).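 Also: 0% = growth equal to vehicle treated cultures.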 The conditions noted are these: S. cerevisiae cln2 rad14 strain, stronger effect = higher value. In outline:
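Relative to vehicle controls, growth inhibition of compound-treated cln2 rad14 yeast was recorded.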

Assay [4] is described as follows: NCI Yeast Anticancer Drug Screen. Data for the bub3 strain (AID 167). The conditions noted are these: S. cerevisiae bub3 mutant strain, stronger effect = higher value. In outline: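 Screening used yeast with an engineered genetic alteration affecting cell cycle control. Compound-exposed cultures were compared with vehicle cultures, and reduced growth was taken as inhibition.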

A short description of assay [5]: NCI Yeast Anticancer Drug Screen. Data for the mlh1 rad18 strain (AID 175). The conditions noted are these: S. cerevisiae mlh1 rad18 strain growth inhibition, stronger effect = higher value. The gist of the method: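 Test agents were incubated with a yeast strain of defined genotype (DNA damage repair defect). Inhibition of growth was derived by comparison with vehicle-exposed cultures.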

A short description of assay [6]: NCI Yeast Anticancer Drug Screen. Data for the sgs1 mgt1 strain (AID 161).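 Also: 0% = growth of cultures given vehicle only.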 Conditions: S. cerevisiae sgs1 mgt1 strain, stronger effect = higher value. In outline:
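This yeast growth screen uses a strain with defined DNA-repair lesions; compound-treated growth is compared with vehicle-treated growth.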

Where [7] appears, read: at 5.0 µM (retest, dose inferred, filed as 0.5).
The mark [8] stands for this setting: at 50.0 µM (retest, dose inferred, filed as 5.0).

SMILES strings stand for the structures. Compounds without any hit were thinned out: in the full panel of roughly 79,000, 15% have a hit. A number with no mark means an inactive call. Calls of active or inactive are those of the source. Rule as the data show it: active = growth inhibition above about 70%; inactive = the rest.

On to `CC[PH+](CC)CC.[Cl][Au]`, for which the growth inhibition in assay [1] (setting [7]) was 98% (active); in assay [1] (setting [8]) it was 98% (active); in assay [1] (at 50.0 µM) it was 89.8% (active); in assay [2] (setting [7]), 99% (active); in assay [2] (setting [8]), 99% (active); in assay [2] (at 50.0 µM), 91.4% (active). Also, the growth inhibition in assay [3] (setting [7]) is 92% (active); in assay [3] (setting [8]), 99% (active); in assay [3] (at 50.0 µM), 90.8% (active); in assay [4] (setting [7]), 99% (active); in assay [4] (setting [8]) it was 99% (active); in assay [4] (at 50.0 µM) it was 89.8% (active). For the same compound, the growth inhibition in assay [5] (setting [7]) is 94% (active); in assay [5] (setting [8]), 99% (active); in assay [5] (at 50.0 µM), 90.8% (active).
`C[C@@H]1C[C@@H]([C@H](O)CC2CC(=O)NC(=O)C2)C(=O)[C@@H](C)C1`: the growth inhibition is 95% (active) in assay [1] (setting [7]); 99% (active) in assay [1] (setting [8]); 92% (active) in assay [1] (at 50.0 µM); 98% (active) in assay [2] (setting [7]); 100% (active) in assay [2] (setting [8]); 93.6% (active) in assay [2] (at 50.0 µM). Also, the growth inhibition in assay [6] (setting [7]) was 94% (active); in assay [6] (setting [8]) it was 99% (active); in assay [6] (at 50.0 µM), 94.2% (active); in assay [3] (setting [7]), 98% (active); in assay [3] (setting [8]), 99% (active); in assay [3] (at 50.0 µM), 90.7% (active). For the same compound, the results for the growth inhibition in assay [5] (setting [7]), in assay [5] (setting [8]) and in assay [5] (at 50.0 µM) were 93% (active), 99% (active) and 92.1% (active), respectively.
On to `CC(C)=CCC/C(C)=C/CC/C(C)=C/Cc1c(O)c2ccccc2oc1=O`, for which the growth inhibition in assay [1] (setting [7]) was 16%; in assay [1] (setting [8]), 94% (active); in assay [1] (at 50.0 µM), 89% (active); in assay [2] (setting [7]), 5%; in assay [2] (setting [8]), 97% (active); in assay [2] (at 50.0 µM) it was 91.5% (active). The growth inhibition was 7% in assay [6] (setting [7]); 95% (active) in assay [6] (setting [8]); 89.7% (active) in assay [6] (at 50.0 µM); -11% in assay [4] (setting [7]); 95% (active) in assay [4] (setting [8]); 88.3% (active) in assay [4] (at 50.0 µM). Moreover, the growth inhibition was -21% in assay [5] (setting [7]), 98% (active) in assay [5] (setting [8]) and 89.2% (active) in assay [5] (at 50.0 µM).
Take `O=C([CH-]C(=O)c1ccccc1)c1ccccc1.O=C([CH-]C(=O)c1ccccc1)c1ccccc1.O=C([CH-]C(=O)c1ccccc1)c1ccccc1.[Nd+3].[OH3+]`: the growth inhibition was 49% in assay [1] (setting [7]); 99% (active) in assay [1] (setting [8]); 91.8% (active) in assay [1] (at 50.0 µM); 43% in assay [2] (setting [7]); 100% (active) in assay [2] (setting [8]); 93.8% (active) in assay [2] (at 50.0 µM). Moreover, the growth inhibition was 55% in assay [6] (setting [7]); 100% (active) in assay [6] (setting [8]); 93.8% (active) in assay [6] (at 50.0 µM); 61% in assay [4] (setting [7]); 99% (active) in assay [4] (setting [8]); 92.5% (active) in assay [4] (at 50.0 µM). The growth inhibition in assay [5] (setting [7]) was 60%; in assay [5] (setting [8]), 100% (active); in assay [5] (at 50.0 µM), 91.2% (active).
Take `Cc1cccc(C)c1N=C(N)N[N+](=O)[O-]`: the growth inhibition is 45% in assay [1] (setting [7]); 96% (active) in assay [1] (setting [8]); 89.5% (active) in assay [1] (at 50.0 µM); 53% in assay [2] (setting [7]); 97% (active) in assay [2] (setting [8]); 90.3% (active) in assay [2] (at 50.0 µM). Moreover, the growth inhibition in assay [6] (setting [7]) was 90% (active); in assay [6] (setting [8]) it was 98% (active); in assay [3] (setting [7]), 57%; in assay [3] (setting [8]) it was 98% (active); in assay [4] (setting [7]), 27%; in assay [4] (setting [8]) it was 97% (active). Further, the values for the growth inhibition in assay [5] (setting [7]), in assay [5] (setting [8]) and in assay [5] (at 50.0 µM) were 33%, 99% (active) and 88% (active), respectively.
For the compound `O=C([CH-]C(=O)c1ccccc1)c1ccccc1.O=C([CH-]C(=O)c1ccccc1)c1ccccc1.O=C([CH-]C(=O)c1ccccc1)c1ccccc1.[OH3+].[Y+3]`, the growth inhibition was 46% in assay [1] (setting [7]); 99% (active) in assay [1] (setting [8]); 91.6% (active) in assay [1] (at 50.0 µM); 42% in assay [2] (setting [7]); 100% (active) in assay [2] (setting [8]); 93.5% (active) in assay [2] (at 50.0 µM). Also, the growth inhibition in assay [6] (setting [7]) was 53%; in assay [6] (setting [8]), 100% (active); in assay [6] (at 50.0 µM) it was 94.1% (active); in assay [4] (setting [7]), 63%; in assay [4] (setting [8]), 84% (active); in assay [4] (at 50.0 µM), 92.5% (active). Moreover, the growth inhibition in assay [5] (setting [7]) is 56%; in assay [5] (setting [8]), 100% (active); in assay [5] (at 50.0 µM), 91.5% (active).
Take `CC(=O)[O-].CC(=O)[O-].O=C([CH-]C(=O)c1ccccc1)c1ccccc1.[Nd+3].[OH3+]`: the growth inhibition is 33% in assay [1] (setting [7]); 33% in assay [1] (setting [8]); 91.6% (active) in assay [1] (at 50.0 µM); 27% in assay [2] (setting [7]); 27% in assay [2] (setting [8]); 91.9% (active) in assay [2] (at 50.0 µM). Moreover, the growth inhibition was 30% in assay [6] (setting [7]); 30% in assay [6] (setting [8]); 93% (active) in assay [6] (at 50.0 µM); 27% in assay [4] (setting [7]); 27% in assay [4] (setting [8]); 91% (active) in assay [4] (at 50.0 µM). In addition, the growth inhibition was 24% in assay [5] (setting [7]), 24% in assay [5] (setting [8]) and 88.8% (active) in assay [5] (at 50.0 µM).
For `CS(=N)(=O)CCC(N)C(=O)O` (configuration not stated), the growth inhibition in assay [1] (setting [7]) was -162%; in assay [1] (setting [8]), -152%; in assay [1] (at 50.0 µM), 11.4%; in assay [2] (setting [7]), -50%; in assay [2] (setting [8]), -48%; in assay [2] (at 50.0 µM) it was 9.8%. The growth inhibition in assay [6] (setting [7]) was -65%; in assay [6] (setting [8]), -45%; in assay [6] (at 50.0 µM), -3.9%; in assay [4] (setting [7]) it was -73%; in assay [4] (setting [8]) it was -78%; in assay [4] (at 50.0 µM), 2.1%. Further, the growth inhibition is -153% in assay [5] (setting [7]), -114% in assay [5] (setting [8]) and 14.6% in assay [5] (at 50.0 µM).
Regarding `[CH3][Sn]([CH3])([S]CCS(=O)(=O)O)[S]CCS(=O)(=O)O`, the growth inhibition in assay [1] (setting [7]) is 10%; in assay [1] (setting [8]) it was 7%; in assay [1] (at 50.0 µM), 33.5%; in assay [2] (setting [7]) it was 9%; in assay [2] (setting [8]), 11%; in assay [2] (at 50.0 µM), 7.1%. The growth inhibition in assay [6] (setting [7]) was -38%; in assay [6] (setting [8]), -30%; in assay [6] (at 50.0 µM), -9.75%; in assay [4] (setting [7]) it was -20%; in assay [4] (setting [8]), -24%; in assay [4] (at 50.0 µM), -12.2%. The growth inhibition in assay [5] (setting [7]) was 14%; in assay [5] (setting [8]) it was 11%; in assay [5] (at 50.0 µM), -61.6%.
For `CC(=O)[CH-]C(C)=O.CC(=O)[CH-]C(C)=O.N=CC=N.[Sn+2]`, the growth inhibition in assay [1] (setting [7]) is 95% (active); in assay [1] (setting [8]), 98% (active); in assay [1] (at 50.0 µM), 88.2% (active); in assay [6] (setting [7]) it was 98% (active); in assay [6] (setting [8]) it was 99% (active); in assay [6] (at 50.0 µM), 94.2% (active). The growth inhibition in assay [3] (setting [7]) is 87% (active); in assay [3] (setting [8]) it was 97% (active); in assay [3] (at 50.0 µM), 93.5% (active); in assay [4] (setting [7]), 98% (active); in assay [4] (setting [8]) it was 99% (active); in assay [4] (at 50.0 µM), 93.3% (active).
Consider `COc1cc(/C=C\[N+](=O)[O-])ccc1O`, for which the growth inhibition in assay [1] (setting [7]) is 87% (active); in assay [1] (setting [8]), 99% (active); in assay [1] (at 50.0 µM), 99.2% (active); in assay [2] (setting [7]), 53%; in assay [2] (setting [8]), 100% (active); in assay [2] (at 50.0 µM), 99.6% (active). Further, the growth inhibition in assay [3] (setting [7]) was 21%; in assay [3] (setting [8]), 100% (active); in assay [3] (at 50.0 µM) it was 99% (active); in assay [4] (setting [7]), 77% (active); in assay [4] (setting [8]), 99% (active); in assay [4] (at 50.0 µM) it was 99% (active). Further, the growth inhibition is 51% in assay [5] (setting [7]), 99% (active) in assay [5] (setting [8]) and 99% (active) in assay [5] (at 50.0 µM).
